Bioassay records as filed in PubChem.
AmpC no deterg: blocks E. coli AmpC beta-lactamase in detergent-free assay; P00811; AmpC nitrocefin hydrolysis, absorbance 480 nm, 0.0001% Triton; Potency, µM (series often up to 57.1 µM), for the others: at the top dose activity change, negative = inhibition, actives largely listed as inhibitors; hit rate 0.52% among 330,000;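 note: plate controls were no compound for no effect and no enzyme for full effect; nearly all actives have a fitted effect of over 20% in size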
Target sequence (P00811 whole entry, looked up): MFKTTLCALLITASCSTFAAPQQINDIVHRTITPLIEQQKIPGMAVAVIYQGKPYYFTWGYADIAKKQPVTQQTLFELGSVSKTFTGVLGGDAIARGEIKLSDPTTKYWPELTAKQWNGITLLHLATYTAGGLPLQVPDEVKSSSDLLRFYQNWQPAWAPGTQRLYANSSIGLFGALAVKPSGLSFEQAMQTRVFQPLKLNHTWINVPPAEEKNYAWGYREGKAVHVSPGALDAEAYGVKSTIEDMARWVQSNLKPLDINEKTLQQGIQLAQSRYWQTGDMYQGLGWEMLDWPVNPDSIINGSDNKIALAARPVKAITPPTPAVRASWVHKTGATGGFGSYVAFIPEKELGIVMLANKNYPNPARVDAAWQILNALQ
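AmpC (5.3 nM in the dispensed reagent) in 20 mM phosphate pH 7.0 with 0.01% (detergent screen) or 0.0001% Triton X-100 was preincubated with compounds for 15 min at room temperature. Nitrocefin was then added from an 800 uM solution, and hydrolysis was followed at 480 nm.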
Sm TGR inh: blocks Schistosoma mansoni thioredoxin glutathione reductase. Q962Y6. purified TGR, DTNB reduction, TNB absorbance 405 nm. Potency, µM (highest dose often 114 µM), for the others: top-dose activity change, negative = inhibition, usual class: inhibitors. hit rate 3% among 360,000. AID 485364; note: nearly all actives have a fitted effect of over 60% in size
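First, TGR (20 nM dispensed) and NADPH were mixed with compound. Second, a 15 min room-temperature incubation followed. Third, further NADPH and then DTNB were added to start the reaction. Finally, TNB absorbance was monitored kinetically.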
AmpC detergent: AmpC beta-lactamase inhibition with detergent present; P00811; hit rate 0.041% among 370,000; AmpC hydrolysis of nitrocefin, absorbance 480 nm, 0.01% Triton; Potency, µM (top dose mostly 114 µM), for the others: at the top dose activity change, negative = inhibition, actives largely listed as inhibitors;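 note: 0% = no-compound wells and -100% = no-enzyme wells; nearly all actives have a fitted effect of over 25% in size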
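20 mM phosphate pH 7.0 + 0.01% (detergent screen) or 0.0001% Triton X-100; 5.3 nM AmpC reagent; cpd preinc 15 min RT; nitrocefin (800 uM stock) to start; A480 q20 s × 4 min; Activity was normalised to no-enzyme and no-compound control wells.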
The depositor's hits bear a star; ? = inconclusive; . = no result shown; [ ] = another dose, or the depositor's remark. Compounds with a hit are over-represented: about 3.3% of the library has one in this group of screens. Calls come from the whole dose curve; as a rule, active = well fitted curve in the direction sought with a large enough effect; inconclusive = small, poorly fitted or top-dose-only effect, or another doubt; inactive = no such curve, though single readings can be large; an effect the other way counts as inactive or inconclusive. Unless noted, % is set by controls: 0 for no effect and ±100 for the full control effect; potency is the fitted concentration of half-maximal effect.

SMILES	AmpC no deterg	Sm TGR inh	AmpC detergent
O=S(=O)(c1ccc(Cl)c(NC(=S)Nc2ccccc2N2CCOCC2)c1)N1CCOCC1	-34%	35µM*	-4%
COc1ccccc1-c1cc(C(F)(F)F)nc(S(=O)(=O)CCCC(=O)NC(C)C)n1	-9%	-2%	2%
COCCNC(=O)/C(C#N)=C/c1ccc(C)o1	-1%	-24%	7%
CCN(CC)CCN1C(=O)C(O)=C(C(=O)c2cccs2)C1c1ccccn1 (configuration not stated)	-7%	?	-4%
O=C1NC2(CCC3(CC2)OCCO3)NN1c1ccccc1	-23%	-8%	-6%
O=c1c(C(c2ccc(O)cc2)c2c(O)nc3n(c2=O)CCCS3)c(O)nc2n1CCCS2	-19%	56µM*	1%
Cc1csc(CN(C)C(=O)CC2C(=O)NCCN2Cc2ccc(F)cc2Cl)n1 (configuration not stated)	34%	13µM*	-8%
COc1ccc(-c2noc(CN(C(=O)COc3cc(C)c(Br)c(C)c3)C(C)C)n2)cc1	.	8%	16%
O=C(Nc1nc2c(s1)COc1ccccc1-2)c1cccs1	-57%	-13%	?
COc1ccc(CCNCc2ccccc2)cc1	-20%	?	-7%
Cc1ccc(NC(=O)CSc2nnc(CCC(=O)O)c(=O)[nH]2)cc1	-26%	11%	4%
COc1cccc(C(=O)N/N=C/c2ccc(OC)c(COc3ccccc3C(N)=O)c2)c1	94%	-3%	2%
O=S(=O)(Cc1ccccc1)NCc1cccnc1	-3%	0%	?
CN(Cc1cccs1)C(=O)c1ccc(S(=O)(=O)N2CCCCC2)cc1	4%	11%	2%
O=S(=O)(NCCC1=CCCCC1)c1cccc(S(=O)(=O)N2CCOCC2)c1	49%	2%	7%
CC1(C)CC(=O)C(CS(=O)(=O)c2ccccc2)=C(O)C1	-15%	1µM*	?
CCOC(=O)COc1ccc(S(=O)(=O)NCc2ccncc2)cc1	-7%	2%	2%
CCOCc1cc(CN2CCN(c3ccccc3OC)CC2)c(O)c2ncccc12	.	?	19%
N#Cc1nc(-c2ccc(OCc3ccccc3)cc2)oc1NCc1cccnc1	-2%	6%	-11%
C[C@H](CO)N1C[C@H](C)[C@@H](CN(C)S(C)(=O)=O)Oc2ccc(NC(=O)c3ccncc3)cc2C1=O	-17%	.	.
COc1cc2[nH]c(=S)nc(NCCc3ccc(C)cc3)c2cc1OC	-13%	-3%	-9%
Oc1ccc(/C=N/N2CCN(C3c4ccccc4-c4ccccc43)CC2)cc1O	-36%	10µM*	0%
c1ccc2c(c1)CCN(Cc1nnnn1Cc1ccc3c(c1)OCO3)C2	-27%	-24%	-6%
Cc1cccc2nc(CSCc3ccco3)cn12	-28%	28µM*	-12%
CNC(=O)[C@H]1O[C@@H](n2cnc3c(NCc4cccc(I)c4)ncnc32)[C@H](O)[C@@H]1O	77%	-18%	4%
SMILES	AmpC no deterg	Sm TGR inh	AmpC detergent
O=c1cc(-c2ccc(F)cc2)[nH][nH]1	-39%	6%	-14%
O=C1NC(=O)N(CCc2ccc(F)cc2)C(=O)/C1=C\C=C\c1ccccc1	3.5µM*	?	-2%
COc1ccccc1N1CCN(CC(O)c2c(C)[nH]c3ccccc23)CC1 (configuration not stated)	-24%	16µM*	?
O=C(N/N=C/c1ccoc1)c1cc(Br)ccc1O	7.9µM*	0%	-8%
O=C(/C=C/c1ccco1)Nc1cccnc1	11%	.	1%
CN(C(=O)CC1C(=O)NCCN1Cc1ccc(F)cc1)C1CCOCC1 (configuration not stated)	-3%	55%	2%
Cc1ccccc1N(C(=O)Cn1nnc2ccccc21)C(C(=O)NCc1ccco1)c1ccncc1 (configuration not stated)	29%	?	-4%
Cc1cc(Sc2nnc(/N=C/N(C)C)s2)c2ccccc2n1	41%	3.5µM*	1%
CC(=O)Nc1cccc(NC(=O)Cn2cnc3c(oc4ccccc43)c2=O)c1	.	-4%	15%
Nc1ccccc1Nc1cc(-c2ccccc2)nn1-c1ccccc1	-34%	-3%	-13%
Cn1nc(-c2ccccc2)cc1NS(=O)(=O)c1ccc(C#N)cc1	-22%	19%	-7%
CCN(CC)c1ccc2nc3ccccc3[n+](CC)c2c1	2%	?	-1%
C=CCn1c(SCC(=O)c2ccc(Br)cc2)nnc1C(CC(C)C)NC(=O)c1cccs1 (configuration not stated)	-23%	-15%	?
CCOc1ccc(N2C(=O)CC(SCC(=O)O)C2=O)cc1 (configuration not stated)	-10%	-7%	6%
Cc1ccc2[nH]cc(CCNC(=O)/C=C/c3ccco3)c2c1	-20%	28µM*	0%
CN(c1ccccc1C(=O)NCc1ccco1)S(C)(=O)=O	-24%	40µM*	-1%
COC(=O)c1c(C)oc(C)c1S(=O)(=O)NC(c1ccccc1)c1ccccc1	0%	?	5%
CC(Oc1ccccc1C(N)=O)C(=O)Nc1ccc(S(=O)(=O)N2CCCC2)cc1 (configuration not stated)	-22%	-7%	-5%
COc1cc(/C=C2/SC(=S)N(Cc3ccccc3)C2=O)ccc1O	-37%	-6%	16%
NS(=O)(=O)c1cccc(NC(=O)Cc2ccc(Cl)c(Cl)c2)c1	-21%	4%	3%
Fc1ccccc1NC(=S)Nc1cccc2cnccc12	-20%	40µM*	-18%
Cc1cc(C(=O)CN2CC(C)OC(C)C2)c(C)n1-c1ccccc1 (configuration not stated)	12%	45µM*	?
CC(C)(C)c1cc(CCC(=O)NN)cc(C(C)(C)C)c1O	-6%	-5%	0%
CC(C)=C(NC(=O)c1ccccc1)C(=O)N1CCOCC1	-8%	4%	?
CCOc1ccc(C(=O)OCc2cc(=O)n3nc(C(C)C)sc3n2)cc1	.	0%	16%
SMILES	AmpC no deterg	Sm TGR inh	AmpC detergent
Cc1cc(O)c2c(c1O)C(=O)[C@]13C(=C2O)C(=O)[C@@H]2[C@@H](O)[C@H]1[C@@H]1[C@H](O)[C@H]3C(=O)C3=C(O)c4c(O)cc(C)c(O)c4C(=O)[C@]312	28µM*	.	.
COc1ccc(NC(=O)CN(C)C(=O)Cn2cnc3c2c(=O)n(C)c(=O)n3C)cc1	-17%	-2%	-17%
Cc1oc2c(c(=O)c1C)C(=O)CC(c1ccccc1)C2 (configuration not stated)	-10%	1%	-5%
C=CCSC1=N/C(=C\c2ccc(C)o2)C(=O)S1	-31%	40µM*	?
O=S(=O)(Cc1cnc(Cl)s1)c1ccccc1	-8%	0%	1%
O=C(N/N=C/c1ccc(N2CCOCC2)o1)c1cccc(F)c1	-2%	10µM*	5%
CC(C)(C)c1cc(C(=O)CCN2CCOCC2)cc(C(C)(C)C)c1O	111%	3.5µM*	-7%
O=C1/C(=C/c2cccs2)SC(=S)N1N1CCOCC1	-12%	?	2%
Cc1ccc(C(C[N+](=O)[O-])c2c(C)[nH]n(-c3ccccc3)c2=O)cc1 (configuration not stated)	-50%	-33%	-6%
